Screening data (PubChem BioAssay)
EPAC2 antagonist = blocks human EPAC2 exchange factor | Q8WZA2 | EPAC2 GEF exchange of Rap1B-BODIPY-GDP, fluorescence | Potency, µM (titrated, usually from 114 µM), most hits filed as inhibitors | 0.18% of 360,000 active; also: nearly all actives have a fitted effect of over 45% in size
Target sequence (Q8WZA2 whole entry, looked up): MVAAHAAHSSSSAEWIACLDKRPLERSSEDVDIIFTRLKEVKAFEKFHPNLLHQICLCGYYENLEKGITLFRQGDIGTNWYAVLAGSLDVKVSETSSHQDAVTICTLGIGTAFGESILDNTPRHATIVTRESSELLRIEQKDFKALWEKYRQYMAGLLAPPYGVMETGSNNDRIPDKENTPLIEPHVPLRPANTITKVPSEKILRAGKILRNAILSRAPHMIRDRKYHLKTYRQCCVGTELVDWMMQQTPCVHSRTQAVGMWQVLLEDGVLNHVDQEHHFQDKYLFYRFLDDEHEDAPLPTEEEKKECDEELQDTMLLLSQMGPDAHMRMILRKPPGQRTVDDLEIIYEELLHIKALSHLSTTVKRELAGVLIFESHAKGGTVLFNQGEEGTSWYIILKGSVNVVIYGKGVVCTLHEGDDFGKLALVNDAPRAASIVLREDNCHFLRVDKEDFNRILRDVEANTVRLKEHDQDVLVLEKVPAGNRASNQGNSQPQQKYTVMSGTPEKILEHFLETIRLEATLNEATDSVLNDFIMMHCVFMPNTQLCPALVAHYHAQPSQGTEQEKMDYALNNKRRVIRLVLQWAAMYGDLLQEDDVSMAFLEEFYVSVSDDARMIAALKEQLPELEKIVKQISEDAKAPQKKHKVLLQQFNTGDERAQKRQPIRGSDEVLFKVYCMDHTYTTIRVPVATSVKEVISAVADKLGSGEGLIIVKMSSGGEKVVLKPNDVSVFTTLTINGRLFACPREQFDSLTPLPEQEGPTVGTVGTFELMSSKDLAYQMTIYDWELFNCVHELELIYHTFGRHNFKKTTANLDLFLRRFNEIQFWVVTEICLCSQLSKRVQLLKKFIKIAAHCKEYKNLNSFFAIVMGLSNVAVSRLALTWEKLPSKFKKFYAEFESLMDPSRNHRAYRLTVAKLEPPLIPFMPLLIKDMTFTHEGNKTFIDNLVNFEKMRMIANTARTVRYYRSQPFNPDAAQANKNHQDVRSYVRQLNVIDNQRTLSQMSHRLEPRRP
EPAC1 antagonist = antagonists of human EPAC1; 0.14% of 360,000 active; EPAC1 GEF assay, Rap1b-BODIPY-GDP exchange fluorescence; AID 720709; Potency, µM (highest dose often 115 µM), usual class: inhibitors; also: nearly all actives have a fitted effect of over 50% in size
USP1-UAF1 inh = blocks the human USP1/UAF1 deubiquitinase complex; O94782; recombinant USP1/UAF1, Ub-Rhodamine cleavage fluorescence; Potency, µM (series often up to 57.1 µM), most hits filed as inhibitors; 0.23% of 390,000 active; AID 743255; also: nearly all actives have a fitted effect of over 60% in size
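USP1/UAF1 complex at 1 nM was preincubated with compound for 15 min at room temperature, then Ub-Rho substrate (150nM final) was added. Fluorescence (480/540 nm) was read kinetically, 6 reads every 60 seconds.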
EPAC1 ag = EPAC1 (human) agonism; Potency, µM (top dose mostly 154 µM), hits mostly activators; AID 720707; 0.073% of 360,000 active; EPAC1 agonist qHTS, biochemical assay; response scale: 100% = response to 6.5 mM cAMP; O95398; also: nearly all actives have a fitted effect of over 60% in size
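Fluorescent GDP-exchange assay: 100 nM EPAC1 with 250 nM Rap1B preloaded with BODIPY-GDP and 50 uM GDP; compounds tested as concentration series, 5 min at room temperature, then read every 5 min for 30 min (ex 480/em 540 nm); normalized to 6.5 mM cAMP.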
EPAC2 agonist = activates human EPAC2 exchange factor; Potency, µM (top dose mostly 154 µM), actives largely listed as activators; 0.079% of 360,000 active; Q8WZA2; EPAC2 activation, biochemical qHTS; response scale: 100% = 6.5 mM cAMP response; also: nearly all actives have a fitted effect of over 50% in size
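Nucleotide exchange monitored as fluorescence drop when BODIPY-GDP leaves Rap1B. Reaction: 100 nM EPAC2, 250 nM RAP1B-BODIPY-GDP, 50 uM GDP, room temperature, kinetic read over 30 min. Activity expressed relative to 6.5 mM cAMP.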
Hits are given with their value; i = inactive; ? = inconclusive; nt = no result given; ! = a repeat was not active. This is a sample that favours compounds with a hit; in the whole collection about 0.44% have one here. Calls follow the shape of the dose curve; as a rule, active = well fitted curve in the direction sought with a large enough effect; inconclusive = small, poorly fitted or top-dose-only effect, or another doubt; inactive = no such curve, though single readings can be large; an effect the other way counts as inactive or inconclusive.

SMILES	EPAC2 antagonist	EPAC1 antagonist	USP1-UAF1 inh	EPAC1 ag	EPAC2 agonist
O=C(CN1C(=O)N/C(=C\c2ccccc2OCc2ccc(C(=O)O)cc2)C1=O)Nc1ccccc1F	i	35µM	?	i	i
O=C(Nc1ccc2c(c1)OCO2)c1cc(C2CCCN(C(=O)C3CCCCC3)C2)on1 (stereo not drawn)	i	i	nt	i	i
COc1cccc(/C(O)=C/c2nc3ccc(C(=O)NCCc4ccc(Cl)cc4)cc3[nH]c2=O)c1	i	i	?	?	112µM
CN1/C(=C\C=C2/C(=O)Oc3ccccc3C2=O)C(C)(C)c2ccccc21	i	i	?	79µM	79µM
CCCn1c(CCCNC(=O)c2ccccc2OC)nc2ccccc21	nt	nt	i	nt	nt
CC(CCC(C)C(C)(C)C)[C@@H]1CC[C@H]2C3C[C@H](OS(O)(=S)=S)[C@H]4C[C@H](OS(O)(=S)=S)[C@@H](OS(O)(=S)=S)C[C@]4(C)[C@H]3CC[C@]12C (stereo partly drawn) (tested in a mixture with another compound)	20µM	15.8µM	17.8µM	i	i
COc1ccccc1-c1cccc([C@@H]2C[C@H]3[C@H](CON3C)CN2S(=O)(=O)c2ccccc2C)c1	i	i	i	i	i
COc1cccc(/C(O)=C/c2nc3ccc(C(=O)NCCc4cccc(C)c4)cc3[nH]c2=O)c1	i	i	i	89µM	112µM
CCCN1C(=O)c2ccccc2NC1c1ccc(Cl)c(Cl)c1 (stereo not drawn)	28µM	i	i	i	i
COCCNc1ccc(-c2nc(-c3ccccn3)no2)cc1[N+](=O)[O-]	nt	nt	i	nt	nt
Nc1c(S(=O)(=O)O)cc(NC(=O)c2ccccc2)c2c1C(=O)c1ccccc1C2=O	40µM	?	i	i	i
CCC(C)c1ccc(S(=O)(=O)N2CCN(S(=O)(=O)c3ccc(NC(C)=O)cc3)CC2)cc1 (stereo not drawn)	i	i	i	i	i
CC(NC(=O)c1ccco1)C(=O)N1CCCCC1 (stereo not drawn)	i	i	i	i	i
CCN(CC)c1ccc(/C=C/C(=O)c2ccc(Br)cc2)cc1	i	i	28.2µM	100µM	100µM
O=C(COC(=O)c1cc(S(=O)(=O)N2CCCC2)ccc1O)Nc1ccccc1Br	i	i	i	i	i
O=C(NCc1cccc(F)c1)c1cccc2c1C(=O)c1ccc(N3CCCC3)cc1S2(=O)=O	i	i	?	28µM	?
COc1cccc(Nc2c3c(nc4nncn24)CCC3)c1	nt	nt	i	nt	nt
C=CCOc1c(Cl)cc(CNCCCN2CCOCC2)cc1OC	i	i	i	i	i
O=C(C1=NN(c2ccccc2)C2C(=O)N(c3cccc(Cl)c3)C(=O)C12)c1ccccc1 (stereo not drawn)	i	50.1µM	?	i	i
CN1CCN(C(CNC(=O)C(=O)Nc2cccc(Cl)c2)c2ccc3c(c2)OCO3)CC1 (stereo not drawn)	nt	nt	i	nt	nt
CCSc1ccc2c(c1)N(CCCN1CCN(C)CC1)c1ccccc1S2	i	i	i	i	i
Cc1ccc(S(=O)(=O)/N=C2\C=C(Nc3cccc(C(=O)O)c3)C(=O)c3ccccc32)c(C)c1	?	?	10µM	i	i
CCCCCCN1C=CC=C/C1=C/C=C(C#N)C#N	i	89µM	?	i	i
Cc1oc2c(cc(NS(=O)(=O)c3ccc(C(C)C)cc3)c3ccccc32)c1C(=O)O	i	i	28µM!	i	?
CC(C)(C)C(=O)Nc1cc2c3c(c1)CCC(=O)N3CCC2	i	i	i	i	i
SMILES	EPAC2 antagonist	EPAC1 antagonist	USP1-UAF1 inh	EPAC1 ag	EPAC2 agonist
O=C(NCc1cccc(F)c1)c1cccc2c1C(=O)c1ccc(N3CCC(Cc4ccccc4)CC3)cc1S2(=O)=O	i	i	7.9µM	i	i
COc1cccc(NC(=O)CN(C)C(=O)CNC(=O)c2ccc(Oc3ccccc3)cc2)c1	i	i	i	63µM	i
CC1(C)c2ccccc2N(CC(N)=O)C12C=Cc1ccccc1O2 (stereo not drawn)	18µM	i	i	i	i
O=C1S/C(=C/c2ccccc2)C(=O)N1CC(O)Cn1c2ccccc2c2ccccc21 (stereo not drawn)	i	i	i	i	i
Fc1ccc(C(Nc2ccccn2)c2c[nH]c3ccccc23)cc1 (stereo not drawn)	45µM	i	i	i	i
CN1/C(=C\C=C(/C#N)C(=O)Nc2ccccc2F)C(C)(C)c2ccccc21	i	i	i	?	100µM
N#Cc1sc2nc(-c3ccccc3)cc(-c3ccco3)c2c1N	i	35µM	4µM	i	i
CCCN1CCCc2cc(CN)ccc21	i	i	15.8µM	i	i
CCOC(=O)C1=C(N)c2ccccc2CC1C1CCCC1 (stereo not drawn)	15.8µM	i	i	i	i
O=C(CSc1nc2cc(Cl)ccc2s1)c1cc2ccccc2o1	i	i	28.2µM	i	i
COc1ccc(C2=C(C)C(=O)N(Cc3ccc(C(=O)NCc4cccc(C)c4)cc3)S2(=O)=O)cc1	nt	nt	i	nt	nt
COc1ccc(-c2c(C#N)c(N)nc3sc(C(=O)c4ccccc4)c(N)c23)cc1	i	i	i	i	i
COc1ccc(S(=O)(=O)N2CCCC(C(=O)NCC3CCCO3)C2)cc1OC (stereo not drawn)	i	i	i	i	i
CCC(=O)OC1(C)C(=O)C2=COC(c3ccc(OC)cc3)=CC2=C(Br)C1=O (stereo not drawn)	i	?	35µM	i	i
O=C(COC(=O)c1c2c(nc3ccccc13)/C(=C\c1ccco1)CC2)NC1CCCC1	i	?	i	i	i
Cc1ccc([C@H]2C(C(=O)O)=CC[C@@H](c3cccs3)N2S(=O)(=O)c2ccc(C)cc2)cc1	i	i	i	i	i
CCCCNC(=O)c1onc(CSc2ccccn2)c1C(=O)NCCCC	i	i	i	i	i
CCOC(=O)c1nn(-c2ccccc2)c(=O)c2c(N)scc12	i	i	18µM	i	i
Cc1ccc(S(=O)(=O)/N=C2/C=C(Sc3ncn[nH]3)C(=O)c3ccccc32)cc1	20µM	44.7µM	1µM	i	i
O=S(=O)(NCc1ccccc1)c1ccc(S(=O)(=O)N(Cc2cccs2)CC2CCCO2)cc1 (stereo not drawn)	i	i	i	i	40µM
CC(NC(=O)COc1cccnc1[N+](=O)[O-])c1ccc(Cl)cc1 (stereo not drawn)	i	i	i	i	i
COC(=O)C1(C(=O)OC)c2ccccc2N(S(=O)(=O)c2ccc(C)cc2)C1CC(=O)c1ccccc1 (stereo not drawn)	i	i	nt	i	i
C=C1c2ccccc2O[C@H](C(=O)OCC)[C@@H]1C1CCCCC1	?	i	?	i	i
COc1cccc(OC)c1-c1nn2c(-c3cc(-c4ccccc4)n[nH]3)nnc2s1	11µM	40µM	?	?	?
CC(C)CC1=NN2C(=N)/C(=C\c3coc4ccccc4c3=O)C(=O)N=C2S1	i	i	28µM	63µM	63µM
O=c1nc2onnc2c(C=NO)[nH]1	i	i	i	i	i
FC(F)(F)c1ccccc1Cc1c(-c2ccccc2)nc2ccc(Cl)cn12	i	i	nt	i	i
CC(C)(CNC(=O)CO/N=C1/C=C2CCC3C(C(O)C[C@@]4(C)C3CC[C@]4(O)C(=O)CO)[C@@]2(C)CC1)C(O)C(=O)O (stereo partly drawn)	i	i	i	i	i
